Measured values taken from PubChem BioAssay (NCATS).
Inconclusive results are not listed. Entries that show only a call come without a potency. Activity calls are given as the source filed them. Calls come from the whole dose curve; as a rule, active = well fitted cell-killing curve with a large enough effect; inconclusive = small, poorly fitted or top-dose-only effect, or effect the other way; inactive = no such curve, though single readings can be large or run the other way.

Assays:
[1] = Quantitative High-Throughput drug screen in 47 multiple myeloma cell lines against the NCATS MIPE library collection: Delta47_JCRB cell viability assay (AID 1918925; note: nearly all actives have a fitted effect of over 45% in size)
Procedure, shortened: (§1)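 Myeloma cells (500 per well) were exposed to MIPE 4.0 compounds by pin transfer and incubated 48 hours at 37C, 5% CO2. Viability was read as ATP by CellTiter-Glo luminescence, normalised to DMSO (100%) and media-only (0%) wells.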

[2] = Quantitative High-Throughput drug screen in 47 multiple myeloma cell lines against the NCATS MIPE library collection: AMO1_DSMZ cell viability assay (AID 1918927; note: nearly all actives have a fitted effect of over 30% in size)
Procedure, shortened: as §1

[3] = Quantitative High-Throughput drug screen in 47 multiple myeloma cell lines against the NCATS MIPE library collection: ARP1_JJKsccF8 cell viability assay (AID 1918928; note: nearly all actives have a fitted effect of over 40% in size)
Procedure, shortened: (§2)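 Viability screen: myeloma cells (500/well) incubated 48 h at 37 °C, humidified 5% CO2, with pinned library compounds; CellTiter-Glo added, luminescence read; DMSO wells set 100%, medium-only wells 0%.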

[4] = Quantitative High-Throughput drug screen in 47 multiple myeloma cell lines against the NCATS MIPE library collection: Karpas620_DSMZ cell viability assay (AID 1918959); note: nearly all actives have a fitted effect of over 30% in size
Procedure, shortened: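 We plated 500 myeloma cells per well, pinned in MIPE 4.0 compounds, and incubated for 48 hours at 37C. ATP was then quantified with CellTiter-Glo, with DMSO and media-only wells defining 100% and 0%.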

[5] = Quantitative High-Throughput drug screen in 47 multiple myeloma cell lines against the NCATS MIPE library collection: KMM1_JCRB cell viability assay (AID 1918960); note: nearly all actives have a fitted effect of over 30% in size
Procedure, shortened: as §2

[6] = Quantitative High-Throughput drug screen in 47 multiple myeloma cell lines against the NCATS MIPE library collection: Karpas417_ECACC cell viability assay (AID 1918961); conditions: Karpas417 myeloma viability, CellTiter-Glo ATP luminescence, 48 h; viability (% of DMSO): at 45.8 µM (top of the series)
Procedure, shortened: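 Viability readout: CellTiter-Glo luminescence following 5 min room-temperature incubation with reagent. Prior exposure: 48 h, 37C, humidified 5% CO2, 500 cells per well.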

[7] = Quantitative High-Throughput drug screen in 47 multiple myeloma cell lines against the NCATS MIPE library collection: EJM_DSMZ cell viability assay (AID 1918926; note: nearly all actives have a fitted effect of over 30% in size)
Procedure, shortened: as §1

[8] = Quantitative High-Throughput drug screen in 47 multiple myeloma cell lines against the NCATS MIPE library collection: ARD_JJKsccE7 cell viability assay (AID 1918929)
Procedure, shortened: as §1
Potency is the fitted concentration of half-maximal effect.

SMILES	Potency [1]	Potency [2]	Potency [3]	Potency [4]	Potency [5]	Potency [6]	Potency [7]	Potency [8]
CC1(C)[C@H](O[C@H]2O[C@H](C(=O)O)[C@@H](O)[C@H](O)[C@H]2O[C@@H]2O[C@H](C(=O)O)[C@@H](O)[C@H](O)[C@H]2O)CC[C@@]2(C)[C@H]1CC[C@]1(C)[C@H]2C(=O)C=C2[C@H]3C[C@@](C)(C(=O)O)CC[C@]3(C)CC[C@]21C	inactive	inactive	inactive	inactive	inactive	inactive		
CC(=O)ON=C1C(c2c(O)[nH]c3cc(Br)ccc23)=Nc2ccccc21	5.26 µM (active)	1.87 µM (active)	10.5 µM (active)	4.69 µM (active)	5.9 µM (active)	5.26 µM (active)	11.8 µM (active)	5.26 µM (active)
CCCCCCCCCCCC(CC1OC(=O)C1CCCCCC)OC(=O)C(CC(C)C)NC=O (configuration not stated)		inactive	inactive	inactive	inactive		inactive	inactive
COc1ccc(CCC(=O)c2c(O)cc(O[C@@H]3O[C@H](CO)[C@@H](O)[C@H](O)[C@@H]3O[C@@H]3O[C@@H](C)[C@H](O)[C@@H](O)[C@@H]3O)cc2O)cc1O		inactive		inactive			inactive	inactive
COc1cc(C(=O)NC2CCN(C)CC2)ccc1Nc1ncc2c(n1)N(C1CCCC1)CCC(=O)N2C(C)C	14.8 µM (active)	9.35 µM (active)	29.6 µM (active)	23.5 µM (active)	16.6 µM (active)	13.2 µM (active)	16.6 µM (active)	18.7 µM (active)
COc1ccc(C=Cc2cc(OC)c(OC)c(OC)c2)cc1NC(=O)[C@H](N)CO			0.0053 µM (active)			0.59 µM (active)	0.0105 µM (active)	0.0118 µM (active)
Cn1cc(C=CC(=O)c2cccc(F)c2)cc1C=CC(=O)NO	18.7 µM (active)		16.6 µM (active)	13.2 µM (active)	16.6 µM (active)	13.2 µM (active)		16.6 µM (active)
Cc1cc(C(=O)NOCCO)c(Nc2ccc(I)cc2F)n(C)c1=O		0.118 µM (active)		0.0059 µM (active)			inactive	
CN1C(C(=O)Nc2ccccn2)=C(O)c2sc(Cl)cc2S1(=O)=O	2.96 µM (active)		2.64 µM (active)	inactive	inactive			inactive
C#C[C@]1(O)CC[C@@H]2[C@@H]3CCC4=CC(=O)CC[C@@H]4[C@H]3CC[C@@]21CC			inactive	inactive	inactive	inactive	inactive	
CC(C=CC=C(C)C=CC1=C(C)CCCC1(C)C)=CC=CC=C(C)C=CC=C(C)C=CC1=C(C)CCCC1(C)C		20.9 µM (active)		20.9 µM (active)	inactive		6.62 µM (active)	20.9 µM (active)
CC(N[C@H]1CCCC[C@H]1NC(=O)c1ccc(Cl)cc1)c1cccc2ccccc12 (some centres not stated)			inactive	0.132 µM (active)		0.0469 µM (active)	20.9 µM (active)	
Cc1noc(-c2ccc(CSCCC(=O)O)cc2)c1NC(=O)OC(C)c1ccccc1Cl (configuration not stated)			inactive	inactive	inactive		inactive	inactive
Nc1cccc2c1C(=O)N(C1CCC(=O)NC1=O)C2=O (configuration not stated)	0.0037 µM (active)			0.0209 µM (active)	inactive			
COc1cc(C[C@@H](CO)[C@H](CO)Cc2ccc(O)c(OC)c2)ccc1O	0.662 µM (active)	4.69 µM (active)	inactive			5.9 µM (active)	0.264 µM (active)	9.35 µM (active)
COc1ccc(Nc2nccc(NCCO)n2)cc1		inactive	inactive	inactive	inactive		inactive	inactive
C[C@@H](NCc1cc2ccccc2[nH]1)c1cccc2ccccc12						inactive	inactive	
CC(C)(O)CC[C@@H](O)[C@](C)(O)[C@H]1CC[C@@]2(O)C3=CC(=O)[C@@H]4C[C@@H](O)[C@@H](O)C[C@]4(C)[C@@H]3CC[C@]12C	inactive	inactive	inactive	inactive			inactive	
CC(C)NC[C@@H](C(=O)N1CCN(c2ncnc3c2[C@H](C)C[C@H]3O)CC1)c1ccc(Cl)cc1	0.0935 µM (active)	4.18 µM (active)	2.09 µM (active)	4.18 µM (active)			16.6 µM (active)	

SMILES	Potency [1]	Potency [2]	Potency [3]	Potency [4]	Potency [5]	Potency [6]	Potency [7]	Potency [8]
N#CC(=C(O)c1ccc(Cl)cc1Cl)c1nc2cc(Cl)ccc2c(=O)[nH]1	inactive	1.05 µM (active)	inactive		inactive		inactive	inactive
C#CCC(Cc1cnc2nc(N)nc(N)c2n1)c1ccc(C(=O)N[C@@H](CCC(=O)O)C(=O)O)cc1 (some centres not stated)	inactive	inactive	0.0469 µM (active)	inactive		inactive		
CC(Oc1ccc(O)cc1)(P(=O)(O)O)P(=O)(O)O			inactive	inactive	inactive		inactive	
Cc1cn([C@@H]2O[C@H](CO)[C@@H](O)[C@H]2F)c(=O)[nH]c1=O	inactive	inactive		inactive			inactive	
C=C[C@@H]1CN2CCC1C[C@H]2[C@H](O)c1ccnc2ccc(OC)cc12 (some centres not stated)		inactive		inactive		inactive		inactive
CCN(CC)CCCCNc1ncc2c(n1)N(C)C(=O)N(c1c(Cl)c(OC)cc(OC)c1Cl)C2		inactive		inactive	inactive		18.7 µM (active)	
CC(Cc1ccc(O)c(O)c1)(NN)C(=O)O (configuration not stated)	inactive			inactive			inactive	
c1coc(CNc2ncnc3nc[nH]c23)c1	inactive		inactive		inactive		inactive	inactive
Cc1nc(NC(=O)N2CCC[C@@H]2C(N)=O)sc1-c1ccnc(C(C)(C)C(F)(F)F)c1	1.66 µM (active)		0.418 µM (active)					
CC(O)(C#Cc1ccc2c(c1)N(c1nc(N)ncc1Cl)CC2)c1nccs1 (configuration not stated)	2.09 µM (active)				5.26 µM (active)	4.69 µM (active)	11.8 µM (active)	18.7 µM (active)
CCc1cc(C(C)=NOCc2ccc(C3CCCCC3)c(C(F)(F)F)c2)ccc1CN1CC(C(=O)O)C1								4.69 µM (active)
O=c1[nH]c(=O)n([C@H]2C[C@@H](O)[C@@H](CO)O2)cc1C=CBr		inactive	inactive	inactive	inactive		inactive	
CNC(=O)Nc1ccc(-c2nc(N3CC4CCC(C3)O4)c3cnn(C4CCC5(CC4)OCCO5)c3n2)cc1		0.0166 µM (active)				0.0066 µM (active)	3.32 µM (active)	
NC(=O)c1cccc(-c2cccc(OC(=O)NC3CCCCC3)c2)c1		inactive	inactive	inactive	inactive		inactive	inactive
Cc1[nH]c(C=C2C(=O)Nc3ccccc32)c(C)c1CCC(=O)O	4.69 µM (active)	1.48 µM (active)		18.7 µM (active)			5.9 µM (active)	
CC(C(C)N1CC(=O)NC(=O)C1)N1CC(=O)NC(=O)C1 (configuration not stated)		0.332 µM (active)		inactive	inactive		inactive	
COC(=O)C=CC(=O)OC	1.32 µM (active)	inactive		inactive		4.18 µM (active)		1.18 µM (active)
CCCCCCCCCCCCCCCC(=O)OC[C@@H](NC(=O)C(Cl)Cl)[C@H](O)c1ccc([N+](=O)[O-])cc1			inactive	inactive	inactive	inactive	inactive	inactive
